MOR-DOR inv ag-1 = inverse agonists of MOR-DOR heterodimerization, primary screen, cell-based, luminescence | AID 504357, 2011 | inhibition, % at 9.3 µM | 340,000 tested, 0.21% active | Mu-type opioid receptor (Homo sapiens) + Delta-type opioid receptor (Homo sapiens), … | cell-based MOR-DOR heterodimer luminescence, inverse agonism; in the data active means inhibition above about 22%, passing the limit was not always enough;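 further: 0% = cells with DMSO and 100% = wells without cells with DMSO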
HTR5A inv ctr = HTR5A inverse agonists in luminescence cell assay, primary screen, counter-screen for OPRM1-OPRD1 heterodimer inverse agonist project, full-deck HTS; HTR5A cell line, inverse agonism; inhibition, % at 9.3 µM; 340,000 tested, 0.083% active; in the data active means inhibition mostly above about 23%, no sharp cut-off; inactive means mostly below about 18%;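 further: 0% = cells with DMSO and 100% = no-cell wells with DMSO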
Target sequence (P47898 whole entry, looked up): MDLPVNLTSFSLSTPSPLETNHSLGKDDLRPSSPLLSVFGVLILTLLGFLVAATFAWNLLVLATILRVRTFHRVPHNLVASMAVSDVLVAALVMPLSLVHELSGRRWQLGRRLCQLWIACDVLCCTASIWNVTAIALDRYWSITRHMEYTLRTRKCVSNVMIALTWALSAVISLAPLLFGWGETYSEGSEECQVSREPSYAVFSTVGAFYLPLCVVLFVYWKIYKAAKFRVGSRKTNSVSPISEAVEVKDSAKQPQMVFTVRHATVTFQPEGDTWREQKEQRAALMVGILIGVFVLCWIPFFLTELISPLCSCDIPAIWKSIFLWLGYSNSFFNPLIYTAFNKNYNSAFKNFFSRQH
MOR-DOR ag = agonists of OPRM1-OPRD1 heterodimerization, primary screen, cell-based, luminescence; 340,000 tested, 0.3% active; cells; activation, % at 9.3 µM; in the data active means activation above about 18%;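 further: 0% = vehicle-treated cells and 100% = reference agonist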
HTR5A ag ctr = HTR5A agonists in luminescence cell assay, primary screen, counter-screen for OPRM1-OPRD1 heterodimer agonist project, full-deck HTS. 5-hydroxytryptamine receptor 5A (Homo sapiens), P47898. 340,000 tested, 0.61% active. activation, % at 9.3 µM. AID 504692, 2011. cell-based; in the data active means activation mostly above about 9.5%, no sharp cut-off; inactive means mostly below about 7.6%;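 further: 0% = cells with vehicle only and 100% = reference agonist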
MOR-DOR inv ag-2 = inverse agonists of MOR-DOR heterodimerization, counter-screen for HTR5A inverse agonist project, cell-based, luminescence; inhibition, % at 9.3 µM; 190 tested, under 10 active; shares compounds with HTR5A inv ctr; U2OS counter-screen cells, complementation luminescence;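 further: 0% = cells with DMSO and 100% = wells without cells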
HTR5A inv conf = HTR5A inverse agonists, retest of hits, confirmation, cell-based, luminescence; shares compounds with HTR5A inv ctr; 190 tested, under 10 active; inhibition, % at 9.3 µM; HTR5A-expressing cells, inverse agonism;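 further: 0% = cells with DMSO and 100% = no cells with DMSO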
Numbers without * were called inactive; i = inactive; . = no result shown. This is a sample that favours compounds with a hit; in the whole collection about 1.1% have one here. Unless noted, how the calls were made is not given here.

SMILES	MOR-DOR inv ag-1	HTR5A inv ctr	MOR-DOR ag	HTR5A ag ctr	MOR-DOR inv ag-2	HTR5A inv conf
COc1ccc(-c2nn(-c3ccccc3)cc2C(=O)NC(=S)N2CCOCC2)cc1OC	11.7	5.4	-2.9	2.8	.	.
COc1ccc(NC(=O)c2ccc(NC(=O)c3nc4nccc(C)n4n3)cc2)cc1	2.6	36.0*	-0.7	-2.1	-9.6	13.2
O=C1CN(C(=O)/C=C/c2ccc(Br)cc2)CCN1	8.5	-24.8	-1.8	6.7	.	.
CCc1ccc(N(CC(=O)NC2CCCCC2)C(=O)CCC(=O)Nc2ccccn2)cc1	8.1	2.6	-1.3	4.0	.	.
CCCOc1cccc(C(=O)N/N=C/c2ccoc2)c1	18.8	45.2*	-3.5	8.5	-6.5	-4.6
O=C(CCN1C(=O)/C(=C/c2ccc(F)cc2)SC1=S)N[C@@H](CO)Cc1ccccc1	6.8	5.0	-1.3	-1.3	.	.
Cc1ccc2ccc(C(Nc3cccc(C(F)(F)F)c3)c3cccnc3)c(O)c2n1 (centres undefined)	-24.2	89.0*	4.4	-32.1	-10.9	-13.2
S=c1[nH]cc(-c2ccc(Cl)cc2)n1Cc1ccccc1	-78.5	30.8*	14.8	-11.3	-222.6	-29.8
Cn1c(N=Nc2ccc(N3CCOCC3)cc2)[n+](C)c2ccccc21	14.3	36.6*	-3.0	-14.2	-75.6	-36.1
CCc1ccc(-c2csc(NC(=O)C3=COCCO3)n2)cc1	-16.0	4.7	3.9	-1.9	.	.
CCn1c(SCC(=O)Nc2cccc(OC)c2)nc2ccccc2c1=O	4.6	3.9	-1.0	-1.1	.	.
CCOc1cc(/C=N/NC(=O)c2cccs2)cc([N+](=O)[O-])c1O	21.6	24.6*	-4.3	-9.1	54.9*	-4.1
COCCCNC(=O)c1cc(C(=O)c2ccccc2Br)c[nH]1	2.2	70.8*	-0.4	-25.8	-37.5	-22.9
N#CC1=C(N)Oc2c(ccc3cccnc23)C1c1ccccc1 (centres undefined)	14.3	33.1*	-2.7	-12.1	-6.9	4.6
CCOc1cc(N2CCOCC2)c(OCC)cc1NC(=O)c1oc2ccccc2c1C	-10.7	23.6*	2.1	-8.4	-29.9	4.2
Cc1cccc(C(=O)OCCN2CCOCC2)c1	16.5	-3.4	-3.2	1.2	.	.
Cc1ccc(NC(=O)c2ccc(CNS(=O)(=O)c3cccc(C(F)(F)F)c3)cc2)cc1	-1.6	3.2	0.4	-2.0	.	.
COCc1nnc(NC(=O)c2ccc(S(=O)(=O)N(C)Cc3ccccc3)cc2)o1	-4.3	32.5*	0.8	-13.4	25.8	4.2
C=CCn1c(SCC(=O)Nc2ccc(F)cc2)nc2cc(C(=O)O)ccc2c1=O	2.7	43.4*	-0.5	1.8	-12.9	-85.3
CCC(C)NS(=O)(=O)c1ccc(OCC(=O)NCc2ccc(OC)cc2)cc1 (centres undefined)	2.8	-26.3	-0.5	-2.6	.	.
CCC1Nc2ncnc(N3CCCCC3)c2N(Cc2ccc(Cl)cc2)C1=O (centres undefined)	17.4	3.6	-3.0	-1.8	.	.
N=C1C=CC(=C(c2ccc(N)cc2)c2ccc(N)cc2)C=C1	-3.9	31.4*	0.8	-8.0	-82.6	-0.6
CCCCn1c(N)c(N(CC)C(=O)CSCC(=O)Nc2ccc(OC)cc2)c(=O)[nH]c1=O	10.4	-0.5	-1.9	0.2	.	.
COCCOC(=O)C1=C(C)OC(N)=C(C#N)C1c1ccc2c(c1)OCO2 (centres undefined)	11.0	33.3*	-2.0	-9.2	-25.6	-13.8
O=C(CSc1nnc(-c2ccccc2Br)o1)N1CCOCC1	2.0	24.8*	-0.4	-9.3	i	-64.0
CCCCN(c1nc2ccccc2nc1Cl)S(=O)(=O)c1ccc(C)cc1	-4.5	-5.1	0.8	1.3	.	.
CCOCCCNC(=O)c1cn(CC)c2ccc(S(=O)(=O)N3CCCC3)cc2c1=O	17.7	6.1	-3.4	-1.6	.	.
Oc1ccc(CNc2ccccc2)c2cccnc12	-9.1	-15.7	1.7	2.6	.	.
O=[N+]([O-])c1ccc(N/N=C/c2cccc(O)c2O)c(S(=O)(=O)N2CCOCC2)c1	-6.5	48.0*	1.3	-9.4	-23.5	27.4
Cc1ccc(C(=O)NC(=S)Nc2ccc(Oc3ccc(Cl)cc3)cc2)cc1	-6.0	7.1	1.1	1.7	.	.

Compound activity deposited in PubChem BioAssay by The Scripps Research Institute Molecular Screening Center.
